# PubChem BioAssay AID2283170 (EPA ToxCast)
# Records with an inconclusive call do not appear. The source made the active and inactive calls. The calls were made as follows: active = hit-call score of the fitted dose curve at least 0.9, where 1 is the maximum; inconclusive = response in the unintended direction; inactive = score below 0.9.
# Molecular target: human Lymphocyte-cell Factor Kinase (Lck), LCK (gene 3932) (UniProt P06239)
# Assay: NVS_ENZ_hLck: NovaScreen (NVS) Enzymatic Assay for human Lymphocyte-cell Factor Kinase (Lck)
# Experimental: NVS_ENZ_hLck is a biochemical, single-readout assay that uses extracted gene-proteins in a cell-free assay. Measurements were taken 1 hour after chemical dosing in a 384-well plate.NVS_ENZ_hLck is one of one assay component(s) measured or calculated from the NVS_ENZ_hLck assay. It is designed to make measurements of enzyme activity, a form of enzyme reporter, as detected with fluorescence intensity signals by Fluorescence and electrophoretic mobility shift technology.Data from the assay component NVS_ENZ_hLck was analyzed into 1 assay endpoint. This assay endpoint, NVS_ENZ_hLck, was analyzed in the positive analysis fitting direction relative to DMSO as the negative control and baseline of activity. Using a type of enzyme reporter, loss-of-signal activity can be used to understand changes in the enzymatic activity as they relate to the gene LCK. Furthermore, this assay endpoint can be referred to as a primary readout, because this assay has produced […] where this one serves a enzymatic activity function. To generalize the intended target to other relatable targets, this assay endpoint is annotated to the kinase intended target family, where the subfamily is non-receptor tyrosine kinase.
# Binding assays used specific radioligands (tritiated, iodinated) with non-radioactive competitive displacement ligands in agonist or antagonist protocols (as indicated) and various reference compounds and inhibitors to titrate specific binding to receptors and transporters. Most enzyme assays (CYPs, kinases, phosphatases, proteases, HDACs) used recombinant protein and specific substrates (fluorescence mostly, some colorimetric and radioactive) and inhibitors, followed by a biochemical separation of substrate and product. All assays for the biochemical HTS were initially run in duplicate at a single concentration (10 uM for CYP450 assays and 25 uM for all others). Assay-chemical combinations meeting a pre-defined threshold (e.g., 30% inhibition and other criteria defined below) were then run in singleton concentration-response format with maximum concentration of 20 uM for CYPs and 50 uM for all others. Each assay was run with positive and negative controls, and concurrent controls on every plate. The follow-up (secondary) screen tested active chemical-pairs in concentration series, as well as a few additional assays not tested in the primary screen, some selected negative inactives, and several cases re-run in the concentration series for confirmatory purposes.
# Sequence of human Lymphocyte-cell Factor Kinase (Lck), LCK (gene 3932) (P06239 whole entry, looked up): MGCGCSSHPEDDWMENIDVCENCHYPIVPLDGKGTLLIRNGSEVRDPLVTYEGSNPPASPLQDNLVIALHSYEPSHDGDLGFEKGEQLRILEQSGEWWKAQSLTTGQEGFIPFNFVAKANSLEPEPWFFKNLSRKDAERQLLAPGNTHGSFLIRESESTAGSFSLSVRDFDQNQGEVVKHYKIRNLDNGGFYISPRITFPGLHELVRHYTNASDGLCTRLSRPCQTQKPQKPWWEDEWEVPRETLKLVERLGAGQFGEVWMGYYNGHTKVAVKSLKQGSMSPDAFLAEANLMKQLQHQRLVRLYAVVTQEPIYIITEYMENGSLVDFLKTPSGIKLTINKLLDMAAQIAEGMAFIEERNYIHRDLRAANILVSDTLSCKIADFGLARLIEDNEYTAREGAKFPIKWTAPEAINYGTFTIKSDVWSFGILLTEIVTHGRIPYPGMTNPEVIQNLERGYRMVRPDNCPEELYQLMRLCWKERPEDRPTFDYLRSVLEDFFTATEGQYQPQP
SMILES,AC50,outcome
O=S(=O)(O)C(F)(F)C(F)(F)C(F)(F)C(F)(F)C(F)(F)C(F)(F)C(F)(F)C(F)(F)F,43.9 µM (active),
O=C(Nc1ccccc1)Nc1cnns1,,inactive
CC[C@H](C)[C@H]1O[C@]2(C=C[C@@H]1C)C[C@@H]1C[C@@H](C/C=C(\C)[C@@H](O[C@H]3C[C@H](OC)[C@@H](O[C@H]4C[C@H](OC)[C@@H](NC)[C@H](C)O4)[C@H](C)O3)[C@@H](C)/C=C/C=C3\CO[C@@H]4[C@H](O)C(C)=C[C@@H](C(=O)O1)[C@]34O)O2,36 µM (active),
CNC(=S)S,,inactive
S=C1NCCN1,,inactive
Cc1cnc(C2=NC(C)(C(C)C)C(=O)N2)c(C(=O)O)c1 (stereo not drawn),,inactive
C=CCC1=C(C)[C@@H](OC(=O)[C@@H]2[C@@H](C=C(C)C)C2(C)C)CC1=O,,inactive
O=C(O)C(F)(F)C(F)(F)C(F)(F)C(F)(F)C(F)(F)C(F)(F)C(F)(F)F,,inactive
